Results: PubChem BioAssay AID588358 (NMMLSC, 2011)
In all, about 310,000 compounds went through this assay and about 1,500 (0.48%) were called active. The sample holds actives, similar compounds and a random draw of the others, so the mix is not that of the screen.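 How the source made its calls: active means binding more than 3 SD below its plate's average and above zero; inconclusive means below that plate limit but binding exactly zero; inactive means the rest.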

Molecular target: Desmoglein-3 (Homo sapiens) (UniProt P32926)
Sequence (P32926 whole entry, looked up, the tested form may be a part): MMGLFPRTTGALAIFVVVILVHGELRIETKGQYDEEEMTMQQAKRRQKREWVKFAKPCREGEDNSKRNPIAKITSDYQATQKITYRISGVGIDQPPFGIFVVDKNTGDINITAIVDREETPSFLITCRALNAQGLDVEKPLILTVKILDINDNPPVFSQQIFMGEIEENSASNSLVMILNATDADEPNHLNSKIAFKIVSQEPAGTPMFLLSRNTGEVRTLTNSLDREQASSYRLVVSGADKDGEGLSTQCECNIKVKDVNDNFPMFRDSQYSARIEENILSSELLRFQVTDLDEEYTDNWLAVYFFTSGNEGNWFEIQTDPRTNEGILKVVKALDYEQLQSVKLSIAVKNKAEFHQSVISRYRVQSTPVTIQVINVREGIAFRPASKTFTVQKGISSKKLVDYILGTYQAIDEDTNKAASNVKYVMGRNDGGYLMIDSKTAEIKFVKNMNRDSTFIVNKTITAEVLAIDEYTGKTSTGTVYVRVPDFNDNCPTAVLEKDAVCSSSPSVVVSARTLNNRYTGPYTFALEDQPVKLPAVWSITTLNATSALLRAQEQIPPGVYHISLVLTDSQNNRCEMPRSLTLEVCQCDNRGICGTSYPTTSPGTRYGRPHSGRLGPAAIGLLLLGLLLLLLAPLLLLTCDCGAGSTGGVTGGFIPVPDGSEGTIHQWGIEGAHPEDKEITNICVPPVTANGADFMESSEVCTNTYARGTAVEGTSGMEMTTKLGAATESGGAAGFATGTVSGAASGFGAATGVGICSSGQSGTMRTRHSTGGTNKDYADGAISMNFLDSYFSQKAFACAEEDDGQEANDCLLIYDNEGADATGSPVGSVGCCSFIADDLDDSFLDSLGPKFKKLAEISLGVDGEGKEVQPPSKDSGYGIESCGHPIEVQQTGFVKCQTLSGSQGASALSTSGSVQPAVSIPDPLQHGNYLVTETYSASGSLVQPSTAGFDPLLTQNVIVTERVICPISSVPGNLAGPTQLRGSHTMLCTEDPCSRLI
Experiment: inhibitors of pemphigus antibody binding to DSG3, primary screen, biochemical, bead-based, flow cytometry, scFv-GFP (AID 588358);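 further: hits lower antibody fragment binding to DSG3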
Details: DSG3-coupled beads, scFv-anti-DSG3-GFP binding, at 10 µM, stronger effect = lower value

Binding (percent of control), inactive:
CCc1ccc(NC(=O)Cn2nnc(C(=O)NCc3ccc(OC)cc3)c2N)cc1 106%
COc1ccc2nc(-c3ccccn3)ccc2c1 101%
O=C(COC(=O)CCc1c[nH]c2ccccc12)Nc1cccc(Cl)c1 102%
CC(C)CCOc1ccc(C(=O)Nc2cc(S(=O)(=O)N3CCOCC3)ccc2N2CCOCC2)cc1 102%
O=C(COc1ccc(S(=O)(=O)N2CCCC2)cc1[N+](=O)[O-])N1CCCCC1 92.6%
CCOc1ccc(CCNC(=O)COC(=O)c2ccc(C)c(S(=O)(=O)N3CCOCC3)c2)cc1OCC 97.5%
CN(C(=O)COC(=O)c1nc(Cl)ccc1Cl)C1CCS(=O)(=O)C1 (stereo not given) 109%
CCOc1cc(/C=N/NC(=O)c2c(C)nc3ccc(Cl)cn23)ccc1O 108%
CCCCOC(=O)NCN1C(=O)C2C3C=CC(C3)C2C1=O (stereo not given) 110%
COc1ccc(NC(=O)CSc2ncnc3[nH]ncc23)cc1 106%
Cc1cccc2c1cnn2C(=O)CCC(=O)NC1CCCCC1 102%
C=CCN(CC=C)S(=O)(=O)c1ccc(C(=O)Nc2sc3c(c2C(N)=O)CCCCC3)cc1 110%
O=[N+]([O-])c1ccc(N2CCN(c3ccc(O)cc3)CC2)c(Cl)c1 101%
CCOC(=O)c1cc2cc3ccccc3cc2oc1=O 105%
Cc1ccc(NC(=O)CN2CCc3ccccc3C2)cc1C 120%
O=C(CSc1ccc(-c2ccccn2)nn1)Nc1ccccc1 101%
CCc1ccccc1NC(=O)CN1CCN(C(=O)c2cc(C3CC3)nn2-c2ccccc2)CC1 106%
O=C(CSc1ncn[nH]1)Nc1nc2c(F)c(F)c(F)cc2s1 94%
CCOC(=O)C1CCN(C(=O)/C=C/c2cc(OC)c(OC)c(OC)c2)CC1 101%
CSc1ncc(Cl)c(C(=O)Nc2cc(C)ccc2C)n1 95%
Cc1cc2cc(CNC(=O)c3ccc(S(=O)(=O)N4CCOCC4)cc3)ccc2[nH]1 95.4%
COCCn1c(SCC(=O)Nc2ccc(F)cc2F)nc2c(c1=O)SCC2 103%
Fc1ccccc1/C=N/n1c(-c2cccnc2)n[nH]c1=S 104%
COc1ccc(NC(=O)CS(=O)(=O)c2ccccc2)cc1 103%
CN1CCN(c2ccncc2S(=O)(=O)N2CCCC2)CC1 102%
COc1cc2c(=O)n(C)c3ccccc3c2cc1OC 103%
c1ccc(Cn2nnc3c(NCC4CC4)ncnc32)cc1 101%
O=C(NC(Cc1ccccc1)C(=O)N1CCCC(C(F)(F)F)C1)c1ccccc1 (stereo not given) 93.4%
CCN(CC)C(=O)C(C)N1c2cccc3cccc(c23)S1(=O)=O (stereo not given) 98.7%
Cc1cccc(C)c1NC(=O)CNC(=O)c1ccc(N2CCOCC2)c([N+](=O)[O-])c1 95.2%
Cc1ccc(-c2ccc(/C=N/NC(=O)CN3CCOCC3)o2)cc1[N+](=O)[O-] 101%
COC(=O)c1ccc(CNC(=O)C2CCC(=O)N(Cc3cccc(F)c3)C2)cc1 (stereo not given) 97%
COc1ccc(NC(=O)COC(=O)C2COc3ccccc3O2)cc1 (stereo not given) 100%
COCCCN1C(=O)C(CC(=O)NCc2cccs2)CC(C(=O)N2CCOCC2)=C1C (stereo not given) 99.9%
COc1ccc(CCNC(=S)N2CCN(S(=O)(=O)c3ccc(Cl)cc3)CC2)cc1 106%
COc1ccc(C=C2CCC3C(CCCC34OCCO4)C2=O)cc1 (stereo not given) 104%
CNC(=O)C1CN(C(=O)c2cccc(S(=O)(=O)N3CCc4ccccc43)c2)c2ccccc2O1 (stereo not given) 103%
Cc1ccc(C(=O)OCC(=O)NC2CCCCCCC2)cc1C 97%
O=[N+]([O-])c1ccc(C(S(=O)(=O)Cc2ccccc2)S(=O)(=O)Cc2ccccc2)cc1 100%
Cc1ccc(-c2ccc(C3=CC(=O)CC(C)(C)C3=O)cc2)cc1 97.6%

Binding (percent of control), active:
CN(C)c1ccc(CSc2ccccc2)cc1 -6.16%
Cc1cccc(C(=O)Nc2nnc(S(=O)(=O)N3CCCCCC3)s2)c1 29.9%
O=C(CC(=O)c1cccnc1)c1ccccc1 66.2%
CC(=O)Nc1ccc(NC(=O)c2sc3nc4c(c(-c5ccc(C)cc5)c3c2N)CCC4)cc1 6.32%
COc1ccc(-n2cc(CNC3CCOCC3)c(-c3cccc(F)c3)n2)cc1 21.8%
C=CCNC(=O)c1cc(-c2ccccc2O)on1 79.7%
Cc1cc(-c2ccc(S(=O)(=O)N3CCc4ccccc4C3)s2)on1 80.5%
O=C(N/N=C/c1cccnc1)c1cc2ccccc2cc1O 97.3%
COc1ccc(-c2noc(COc3ccc(Cl)c(C)c3)n2)cc1 66.6%
COc1cccc(NC(=O)[C@H](Cc2c[nH]c3ccccc23)NC(=O)[C@@H]2Cc3ccccc3CN2)c1 63.9%
